KAT2A inh = qHTS Assay for Inhibitors of GCN5L2; Histone acetyltransferase KAT2A (Homo sapiens), Q92830; GCN5L2 HAT assay, ThioGlo1 CoA-SH fluorescence; Potency, µM (highest dose often 58.9 µM), inactives show top-dose activity change, negative = inhibition, most hits filed as inhibitors; 390,000 compounds, 0.21% hits
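Preincubate 20nM GCN5L2 with compound 15 min, RT → add 50uM ThioGlo1 + 75uM H3(1-25) + 70uM acetyl-CoA → read fluorescence 0 and 20 min. Primary qHTS; fluorescent artifacts likely.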
DT40 TDP1 no CPT = qHTS for Inhibitors of human tyrosyl-DNA phosphodiesterase 1 (TDP1): qHTS in cells in absence of CPT. DT40 Tdp1-/- hTDP1 cells, no CPT, ATP luminescence, 48 h. Potency, µM (top dose mostly 46.2 µM), inactives show at the top dose activity change, negative = growth inhibition, usual class: inhibitors. 420,000 compounds, 15% hits. AID 686978, 2013; also: nearly all actives have a fitted effect of over 55% in size
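Seeded 400 DT40-hTDP1 cells/well (vehicle DMSO, no 20 nM CPT); pinned compounds; ≥48 hr at 37 °C; CellTiter-Glo luminescence as viability measure.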
VDR inh = Inhibitors of the vitamin D receptor (VDR): qHTS | 400,000 compounds, 0.93% hits | Vitamin D3 receptor (Homo sapiens), P11473 | Potency, µM, for the others: max response, negative = inhibition, most hits filed as inhibitors | VDR-SRC2-3 peptide fluorescence polarization, 2 h
Target sequence (P11473 whole entry, looked up): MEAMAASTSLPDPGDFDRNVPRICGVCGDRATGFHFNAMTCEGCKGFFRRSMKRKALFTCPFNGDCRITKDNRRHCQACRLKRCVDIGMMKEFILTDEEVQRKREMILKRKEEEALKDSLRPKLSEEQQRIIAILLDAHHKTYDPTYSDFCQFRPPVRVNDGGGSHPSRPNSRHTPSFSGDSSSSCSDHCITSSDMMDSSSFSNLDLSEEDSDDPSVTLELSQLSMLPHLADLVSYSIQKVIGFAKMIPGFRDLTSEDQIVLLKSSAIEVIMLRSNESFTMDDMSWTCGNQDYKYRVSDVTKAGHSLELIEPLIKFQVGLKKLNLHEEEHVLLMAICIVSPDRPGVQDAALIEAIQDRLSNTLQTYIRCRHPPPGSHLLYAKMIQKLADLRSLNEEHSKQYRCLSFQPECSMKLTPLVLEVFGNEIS
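Reagent solutions, kept cold and dark, are dispensed first; compounds are then pinned in at 23 nl, plates briefly spun, and incubated 2 h at ambient temperature. Inhibition of VDR–SRC2-3 peptide binding is read by fluorescence polarization.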
TDP1 inh = qHTS Assay for Inhibitors of Tyrosyl-DNA Phosphodiesterase (TDP1). 350,000 compounds, 0.28% hits. Tyrosyl-DNA phosphodiesterase 1 (Homo sapiens), Q9NUW8. recombinant TDP1, AlphaScreen DNA substrate cleavage. Potency, µM (top dose mostly 130 µM), for inactives: at the top dose activity change, negative = inhibition, hits mostly inhibitors; also: nearly all actives have a fitted effect of over 40% in size
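Here, a 5' biotin and 3' phosphotyrosine-FITC DNA oligonucleotide reports Tdp1 activity: intact substrate bridges AlphaScreen beads, while cleavage leaves a 3' phosphate and drops signal. All incubations at room temperature.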
PLK1 PBD block = qHTS for Inhibitors of PLK1-PDB (polo-like kinase 1 - polo-box domain): Primary Screen; Serine/threonine-protein kinase PLK1 (Homo sapiens), P53350; Plk1 PBD binding of FITC phosphopeptide, fluorescence polarization; Potency, µM, for the others: max response, negative = inhibition, hits mostly inhibitors; 360,000 compounds, 2.8% hits; also: series mostly up to about 57 µM; nearly all actives have a fitted effect of over 65% in size
TDP1 cell CPT = qHTS for Inhibitors of human tyrosyl-DNA phosphodiesterase 1 (TDP1): qHTS in cells in presence of CPT. AID 686979, 2013. Potency, µM (highest dose often 46.2 µM), without a hit: at the highest dose activity change, negative = growth inhibition, usual class: inhibitors. 420,000 compounds, 12% hits. chicken DT40 Tdp1-/-;hTDP1 cells + 20 nM CPT, ATP luminescence, 48 h; also: nearly all actives have a fitted effect of over 55% in size
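Chicken DT40 Tdp1-/- cells stably complemented with human TDP1 were seeded at 400 cells/well in medium containing 20 nM camptothecin, exposed to pin-transferred compounds, and grown at 37 °C for at least 48 hr. Viability was read as ATP luminescence.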
* = called active by the depositor; ? = inconclusive; / = no result given; [ ] = another dose, or the depositor's remark. Rows were chosen to be rich in hits. Some 18% of all compounds tested hit in one or more screens of this group. Calls follow the shape of the dose curve; as a rule, active = well fitted curve in the direction sought with a large enough effect; inconclusive = small, poorly fitted or top-dose-only effect, or another doubt; inactive = no such curve, though single readings can be large; an effect the other way counts as inactive or inconclusive. % is scaled to controls: 0 for no effect and ±100 for the full control effect; potency is read from the fitted curve at half-maximal effect.

SMILES	KAT2A inh	DT40 TDP1 no CPT	VDR inh	TDP1 inh	PLK1 PBD block	TDP1 cell CPT
C=CCOC(=O)C1=C[C@H](c2ccc(Br)cc2)C[C@H](OCc2ccc(CO)cc2)O1	/	-7%	-17%	/	-5%	-26%
Cc1ccc2nc(-c3ccc(Cl)c(NC(=O)COc4ccc(C(C)C)cc4)c3)oc2c1	2%	-8%	-8%	2%	/	-1%
c1ccc2c(-n3ccnc3)nc(-c3ccoc3)nc2c1	-27%	?	32µM*	/	/	?
O=C(CN1CCCc2ccccc21)N/N=C/c1ccc(O)cc1O	-2%	16µM*	-12%	6%	-17%	?
COc1ccc(CNC(=O)Cn2ccc3cc(S(=O)(=O)N4CCCC4)ccc32)c(OC)c1	-12%	?	14%	6%	/	-29%
Cc1[nH]nc(-c2ccc(OCc3cnn(-c4ccccc4)c3)cc2O)c1Oc1ccccc1F	-3%	21µM*	8%	6%	-5%	?
COc1ccc(-n2nc3c(N4CCCC(C(=O)NCc5ccccc5C)C4)nnc(C)c3c2C)cc1 (stereo unspecified)	-9%	5.2µM*	21%	/	/	2.9µM*
CCOc1ccc2nc(C)cc(Nc3cccc([N+](=O)[O-])c3)c2c1	-6%	12µM*	12%	2%	-6%	3.3µM*
O=C(C1CCN(S(=O)(=O)Cc2ccccc2)CC1)N1CCN(c2cccc(Cl)c2)CC1	-7%	?	19%	9%	/	-16%
C[C@H](CO)N1C[C@H](C)[C@H](CN(C)C(=O)c2ccccc2)OCc2ccccc2-c2c(n(C)c3ccccc23)C1=O	/	?	/	/	-6%	?
COC(=O)c1cn(-c2nc3ccccc3s2)nn1	/	16µM*	/	/	-16%	?
CN(Cc1ccc(F)cc1)C(=O)CN1CCN(S(=O)(=O)c2ccc3c(c2)OCCCO3)CC1	/	?	/	/	8%	-26%
O=C1Cc2cc(NS(=O)(=O)c3ccc([N+](=O)[O-])cc3)cc3c2N1CCC3	-2%	-18%	-5%	/	-13%	?
O=C(NC1CCCCC1)C(c1ccc(C(F)(F)F)cc1)n1c(=O)c(-c2ccccc2)nc2ccccc21 (stereo unspecified)	/	13µM*	/	/	-4%	?
CSc1ccc(Cn2c(C)c(C(=O)NCc3ccc(C(C)C)cc3)sc2=O)cc1	/	?	/	/	-2%	-8%
Cc1c(C)c2c(cc(C)c3c(-c4ccccc4)coc32)oc1=O	-4%	1%	13%	1%	/	-1%
CCC(CC)C(=O)N(C)c1c(C)nc2c(OCc3ccc(C#N)cc3)cccn12	/	18µM*	/	/	-1%	?
COc1ccc(/C(C)=N/OCC(=O)N=Nc2c(O)[nH]c3ccc(Br)cc23)cc1	-1%	18µM*	6%	3%	-4%	?
CCCCc1ccc(NC(=S)N2CCCC2)cc1	-7%	15µM*	1%	3%	3%	12µM*
CC1C/C(=N/Nc2nc3ccccc3[nH]2)CC(C)(C)C1 (stereo unspecified)	-4%	?	-6%	11%	-18%	21µM*
COc1ccc(-c2nnc3sc(-c4ccccn4)nn23)cc1	-6%	/	/	4%	/	/
COCCN1C(=O)N[C@@H](c2cccs2)C(C(C)=O)=C1C	/	-19%	-20%	8%[12.3 µM]	5%	-3%
O=C1/C(=C/c2cccnc2)Sc2ccccc21	-8%	?	?	4%	?	26µM*
COc1cccc(CC2(CO)CCCN(Cc3cnn(-c4ccccc4)c3)C2)c1 (stereo unspecified)	-4%	26µM*	-8%	3%	4%	?
COC(=O)Nc1sc2c(c1C(=O)NC1CC1)CCCCCC2	-7%	-2%	-6%	-2%	-22%	-22%
SMILES	KAT2A inh	DT40 TDP1 no CPT	VDR inh	TDP1 inh	PLK1 PBD block	TDP1 cell CPT
CCOC(=O)c1cc(-c2ccc(OC)cc2)n(CCC(=O)Nc2nc3ccc(OCC)cc3s2)c1C	-6%	9.2µM*	12%	0%	/	16µM*
COc1ccc(CNC(=O)/C=C/c2ccc(S(=O)(=O)N3CCOCC3)cc2)cc1	-1%	?	-6%	2%	-15%	-16%
Cc1cccc(CSc2nnc(-c3ccco3)o2)c1	-28%	-5%	-9%	3%	3%	9%
COc1cc(C2C(C#N)=C(SC)NC3=C2C(=O)CCC3)ccc1O (stereo unspecified)	-5%	-5%	0%	-1%	1%	4%
Cc1ccc(OCC(=O)N(Cc2ccccc2)c2ccccn2)cc1	-4%	1%	-16%	-1%	-1%	-15%
Cc1ccc2oc(-c3cc(NC(=O)c4oc5ccccc5c4C)ccc3Cl)nc2c1	-4%	-81%	-19%	3%[2.28 µM]	/	0.016µM*
O=c1[nH]c(-c2ccccn2)nc(C(F)(F)F)c1Br	-5%	4.6µM*	-4%	8%	-11%	6.5µM*
CCCCN(C)C(=O)c1ccc2c(c1)N(Cc1cccc(Cl)c1)C(=O)c1ccccc1S2=O (stereo unspecified)	-11%	15µM*	1%	6%	/	8.2µM*
